Potency data for 9 molecules are collected here from PubChem BioAssay (NCATS).

Records with an inconclusive call do not appear. The source made the active and inactive calls. Calls follow the shape of the dose curve; as a rule, active = well fitted curve in the direction sought with a large enough effect; inconclusive = small, poorly fitted or top-dose-only effect, or another doubt; inactive = no such curve, though single readings can be large; an effect the other way counts as inactive or inconclusive.

Test [1] can be described thus: Quantitative High-Throughput drug screen in 47 multiple myeloma cell lines against the NCATS MIPE library collection: Karpas620_DSMZ cell viability assay (AID 1918959). Also: nearly all actives have a fitted effect of over 30% in size. Also: potency is read from the fitted curve at half-maximal effect. In short, it runs like this: (§1)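 Approved and investigational drugs from MIPE 4.0 were added by pin tool to 500 cells per well. After 48 hours at 37C, ATP-based CellTiter-Glo luminescence indicated remaining viability.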

Test [2] in a line: Quantitative High-Throughput drug screen in 47 multiple myeloma cell lines against the NCATS MIPE library collection: JIM3_ECACC cell viability assay (AID 1918963; also: nearly all actives have a fitted effect of over 35% in size; also: potency is read from the fitted curve at half-maximal effect). In short, it runs like this:
as §1

Test [3] can be described thus: Quantitative High-Throughput drug screen in 47 multiple myeloma cell lines against the NCATS MIPE library collection: JIM1_ECACC cell viability assay (AID 1918964; also: potency is read from the fitted curve at half-maximal effect). In short, it runs like this: (§2)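 CellTiter-Glo ATP luminescence gave viability after 48 h compound treatment at 37C of 500 multiple myeloma cells per well. Normalisation used DMSO-only wells as 100% and media-only wells as 0% viability; primary qHTS of approved and investigational drugs.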

Test [4] in a line: Quantitative High-Throughput drug screen in 47 multiple myeloma cell lines against the NCATS MIPE library collection: INA6_PLB cell viability assay (AID 1918965; also: nearly all actives have a fitted effect of over 55% in size; also: potency is read from the fitted curve at half-maximal effect). In short, it runs like this: (§3)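 Inhibition of cell viability is measured here. Each line was plated at 500 cells per well, treated with MIPE 4.0 drugs, kept 48 hours at 37C, then assayed for ATP content by CellTiter-Glo luminescence.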

A short description of test [5]: Quantitative High-Throughput drug screen in 47 multiple myeloma cell lines against the NCATS MIPE library collection: JJN3_DSMZ cell viability assay (AID 1918966; also: nearly all actives have a fitted effect of over 50% in size; also: potency is read from the fitted curve at half-maximal effect). The procedure, abridged: as §2
Test [6] in a line: Quantitative High-Throughput drug screen in 47 multiple myeloma cell lines against the NCATS MIPE library collection: H1112_PLB cell viability assay (AID 1918967; also: nearly all actives have a fitted effect of over 30% in size; also: potency is read from the fitted curve at half-maximal effect). The procedure, abridged:
as §2

A short description of test [7]: Quantitative High-Throughput drug screen in 47 multiple myeloma cell lines against the NCATS MIPE library collection: KMS27_JCRB cell viability assay (AID 1918970). Also: nearly all actives have a fitted effect of over 30% in size. Also: potency is read from the fitted curve at half-maximal effect. As to conditions: KMS27 myeloma cells, CellTiter-Glo ATP viability, 48 h; viability (% of DMSO): at 45.8 µM (top of the series). In short, it runs like this: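 CellTiter-Glo luminescence after 48 h drug exposure at 37 °C; 500 cells/well, 1536-well format, pin-tool compound addition; DMSO = 100%, media-only = 0% viability.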
Background: Cellular ATP, detected with luciferase, serves as a proxy for viable cell number.

Test [8] is described as follows: Quantitative High-Throughput drug screen in 47 multiple myeloma cell lines against the NCATS MIPE library collection: KMS12BM_JCRB cell viability assay (AID 1918971). Also: nearly all actives have a fitted effect of over 35% in size. Also: potency is read from the fitted curve at half-maximal effect. In short, it runs like this: (§4)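 Steps: seed 500 cells per well; pin-transfer MIPE 4.0 library; incubate 48 h at 37C, 5% CO2, humidified; add CellTiter-Glo, 5 min room temperature; read luminescence.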

The nature of test [9]: Quantitative High-Throughput drug screen in 47 multiple myeloma cell lines against the NCATS MIPE library collection: KMS12PE_JCRB cell viability assay (AID 1918972). Also: nearly all actives have a fitted effect of over 30% in size. Also: potency is read from the fitted curve at half-maximal effect. The procedure, abridged: as §3
The nature of test [10]: Quantitative High-Throughput drug screen in 47 multiple myeloma cell lines against the NCATS MIPE library collection: KMS20_JCRB cell viability assay (AID 1918973). Also: nearly all actives have a fitted effect of over 45% in size. Also: potency is read from the fitted curve at half-maximal effect. The procedure, abridged: as §2
Test [11] in a line: Quantitative High-Throughput drug screen in 47 multiple myeloma cell lines against the NCATS MIPE library collection: KMS26_JCRB cell viability assay (AID 1918975). Also: nearly all actives have a fitted effect of over 45% in size. Also: potency is read from the fitted curve at half-maximal effect. The procedure, abridged: as §4
A short description of test [12]: Quantitative High-Throughput drug screen in 47 multiple myeloma cell lines against the NCATS MIPE library collection: MMM1_PLB cell viability assay (AID 1918976). Also: nearly all actives have a fitted effect of over 35% in size. Also: potency is read from the fitted curve at half-maximal effect. In short, it runs like this:
(§5)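 ATP-based luminescence (CellTiter-Glo, 5 min RT incubation) quantified surviving cells following two days' treatment with MIPE 4.0 agents at 37 °C, 5% CO2.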

Test [13] can be described thus: Quantitative High-Throughput drug screen in 47 multiple myeloma cell lines against the NCATS MIPE library collection: NCIH929_DSMZ cell viability assay (AID 1918978). Also: nearly all actives have a fitted effect of over 35% in size. Also: potency is read from the fitted curve at half-maximal effect. The procedure, abridged:
as §5

The nature of test [14]: Quantitative High-Throughput drug screen in 47 multiple myeloma cell lines against the NCATS MIPE library collection: OCIMY1_PLB cell viability assay (AID 1918979). Also: nearly all actives have a fitted effect of over 35% in size. The procedure, abridged:
as §5

Test [15] in a line: Quantitative High-Throughput drug screen in 47 multiple myeloma cell lines against the NCATS MIPE library collection: Karpas25_ECACC cell viability assay (AID 1918968; also: nearly all actives have a fitted effect of over 35% in size; also: potency is read from the fitted curve at half-maximal effect). The procedure, abridged:
as §2

The nature of test [16]: Quantitative High-Throughput drug screen in 47 multiple myeloma cell lines against the NCATS MIPE library collection: MOLP8_DSMZ cell viability assay (AID 1918977). Also: nearly all actives have a fitted effect of over 45% in size. Also: potency is read from the fitted curve at half-maximal effect. The procedure, abridged: as §5
Test [17] in a line: Quantitative High-Throughput drug screen in 47 multiple myeloma cell lines against the NCATS MIPE library collection: KHM11_PLB cell viability assay (AID 1918962). Also: nearly all actives have a fitted effect of over 35% in size. The procedure, abridged:
as §1

As for `C#CCC(Cc1cnc2nc(N)nc(N)c2n1)c1ccc(C(=O)N[C@@H](CCC(=O)O)C(=O)O)cc1` (stereo partly specified), the Potency result in test [1], in test [3], in [7], in test [8], in [9] and in test [10] was “inactive” each time. Also, the Potency result in test [12] and in [14] was “inactive” in each case. The Potency was 0.0469 µM (active) in test [2]; 0.0935 µM (active) in [4]; 0.0662 µM (active) in test [5]; 0.132 µM (active) in test [6]; 0.105 µM (active) in test [11]; 0.118 µM (active) in test [13].
With `CC(C)OC(=O)[C@H](C)N[P@](=O)(OC[C@H]1O[C@@H](n2ccc(=O)[nH]c2=O)[C@](C)(F)[C@H]1O)Oc1ccccc1`, the Potency entry in test [1], in test [2], in test [4], in [15], in test [7] and in [9] was “inactive” in each case. For the same molecule, the Potency result in test [11], in [16], in test [13] and in test [14] was “inactive” in each case. Further, the Potency in test [8] is 1.66 µM (active).
For the molecule `CC(C)(C)c1nc2c3cc[nH]c(=O)c3c3cc(F)ccc3c2[nH]1`, the Potency entry in test [1], in [3], in test [7] and in test [9] was “inactive” each time. In addition, the Potency in test [4] is 0.418 µM (active); in test [10], 1.32 µM (active); in [11] it was 0.0118 µM (active); in test [12], 0.662 µM (active).
Take `C[C@H](NC(=O)Cc1cc(F)cc(F)c1)C(=O)N[C@H](C(=O)OC(C)(C)C)c1ccccc1`: the Potency result in test [1], in test [17], in test [6], in test [15], in test [7] and in [9] was “inactive” in each case. For the same molecule, the Potency result in test [11] and in test [13] was “inactive” in each case. For the same molecule, in [8], the Potency is 4.69 µM (active).
Take `CCN(C(=O)c1c(O)c2c(Cl)cccc2n(C)c1=O)c1ccccc1`: the Potency in [1] and in test [7] was 16.6 µM (active) in each case. Besides, the Potency result in [2], in test [6], in test [15], in [8], in test [16] and in test [14] was “inactive” each time.
Regarding `CC(=O)O[C@]1(C(C)=O)CC[C@H]2[C@@H]3C=C(C)C4=CC(=O)CC[C@]4(C)[C@@H]3CC[C@@]21C`, the Potency was 14.8 µM (active) in test [1]; 10.5 µM (active) in [3]; 8.33 µM (active) in test [15]; 9.35 µM (active) in [7]; 9.35 µM (active) in test [8]; 11.8 µM (active) in test [9]. In addition, the values for the Potency in [12] and in test [13] were 18.7 µM (active) and 7.43 µM (active), respectively. The Potency entry in [17], in test [11] and in test [14] was “inactive” in each case.
Regarding `Cn1cc(C[C@@H](N)C(=O)O)c2ccccc21`, the Potency entry in test [1], in test [2], in test [6], in test [15], in test [7] and in test [11] was “inactive” throughout. For the same molecule, the Potency result in test [13] and in [14] was “inactive” throughout. For the same molecule, the values for the Potency in test [8], in test [12] and in test [16] were 2.29 µM (active), 0.645 µM (active) and 0.115 µM (active), respectively.
As to `CC(=O)N[C@H]1[C@@H]([C@H](O)[C@H](O)CO)OC(C(=O)O)=C[C@@H]1N=C(N)N`, the Potency result in test [1], in test [17], in [4], in test [7], in test [8] and in test [11] was “inactive” each time. The Potency entry in [13] and in test [14] was “inactive” throughout.
On to `C=C1C[C@@]2(O)O[C@@]3(C[C@H]2C(C)C)[C@H](C)CC[C@H]13`, for which the Potency entry in test [1], in test [2], in test [4], in test [5], in [7] and in test [8] was “inactive” in each case. Moreover, the Potency entry in test [9], in [10], in test [16], in [13] and in test [14] was “inactive” in each case.
